Our source for the z-score values is PubChem BioAssay AID488969 (Vanderbilt High Throughput Screening Facility, 2010).

Molecules are shown by their SMILES. In all, about 110,000 compounds were measured (“z-score”: median about -0.1, highest 2% from about 2 on). Many of the other results were omitted from the sample, so the highest values are more common in it than they were. Calls of active or inactive are those of the source.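 The calls were made as follows: active = z-score in the third read window above 3 or below -3; inactive = the rest.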

In this assay the target is Metabotropic glutamate receptor 8 (Rattus norvegicus) (UniProt P70579). The assay can be described thus: rat mGluR8 modulators via GIRK flux, primary screen, cell-based, thallium flux, HTS (AID 488969). The note with it: HEK293 rat mGluR8, GIRK (G protein-gated inwardly rectifying potassium channel) thallium flux, FluoZin2; at 10 µM; stronger effect = higher value; submaximal glutamate (EC20) added with thallium.
Sequence of Metabotropic glutamate receptor 8 (Rattus norvegicus) (P70579 whole entry, looked up): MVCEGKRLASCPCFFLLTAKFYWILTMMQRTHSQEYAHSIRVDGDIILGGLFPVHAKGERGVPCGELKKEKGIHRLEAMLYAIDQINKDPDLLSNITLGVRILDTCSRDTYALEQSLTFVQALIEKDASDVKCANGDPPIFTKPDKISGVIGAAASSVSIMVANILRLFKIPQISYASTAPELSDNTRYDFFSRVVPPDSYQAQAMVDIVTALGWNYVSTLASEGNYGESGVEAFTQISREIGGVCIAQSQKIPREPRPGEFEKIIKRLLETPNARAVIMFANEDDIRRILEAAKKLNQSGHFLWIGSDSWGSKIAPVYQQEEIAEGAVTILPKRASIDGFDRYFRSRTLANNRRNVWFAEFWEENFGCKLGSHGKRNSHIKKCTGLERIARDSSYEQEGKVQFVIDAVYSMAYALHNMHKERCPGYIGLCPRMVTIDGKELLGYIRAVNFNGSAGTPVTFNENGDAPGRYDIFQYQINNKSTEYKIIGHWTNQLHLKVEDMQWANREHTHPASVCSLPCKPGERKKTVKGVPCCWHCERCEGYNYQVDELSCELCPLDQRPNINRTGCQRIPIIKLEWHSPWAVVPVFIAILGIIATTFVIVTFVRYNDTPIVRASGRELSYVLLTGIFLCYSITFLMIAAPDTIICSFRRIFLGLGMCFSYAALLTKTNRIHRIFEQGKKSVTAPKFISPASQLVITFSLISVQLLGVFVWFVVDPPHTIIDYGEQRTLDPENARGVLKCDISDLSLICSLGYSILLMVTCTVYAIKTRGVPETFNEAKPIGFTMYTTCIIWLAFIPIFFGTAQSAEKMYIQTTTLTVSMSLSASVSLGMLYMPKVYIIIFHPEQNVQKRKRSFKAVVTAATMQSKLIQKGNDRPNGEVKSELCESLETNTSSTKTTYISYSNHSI
Take `Fc1ccccc1NC(=S)NCCc1ccccc1`: the z-score is 0.134.

`CC1CCN(CCCCOc2ccc(C(=O)c3ccccc3)cc2)CC1` displayed a z-score of 2.47.

`CCc1ccc2c(c1)/C(=C/C(=O)c1cccs1)C(=O)N2` gave a z-score of -0.314.

In turn, `COc1cc(/C=N/NC(=O)c2sc(N)c(C#N)c2C)cc(Br)c1O` had a z-score of -0.544.

Regarding `O=C(CSc1nc(-c2ccc(F)cc2)cs1)N1CCOCC1`, the z-score was 3.29 (active).

Compound `O=C(NCCN1CCCC1)c1ccc(CS(=O)(=O)c2c(Cl)cccc2Cl)o1` displayed a z-score of -0.063.

Turning to `Cc1ccc(NC(=O)CN2C(=O)S/C(=C\C(=O)Nc3ccc(Cl)cc3)C2=O)cc1`, the z-score was -0.0557.

Compound `CCOC(=O)c1ccc(NC(=S)NC2CCCC2)cc1` registered a z-score of 2.61.

In the case of `OC(CN1C2=NCCN2c2ccccc21)c1ccc(Br)cc1` (stereo unspecified), the z-score was 0.254.

As to `CC(C)(Oc1ccc(Cl)cc1)C(=O)NCc1ccncc1`, the z-score was found to be 0.181.

As to `CCCSc1nnc(-c2cnn(-c3ccccc3)c2-n2cccc2)n1C`, the z-score is -0.0552.

The compound `CNc1oc(-c2ccco2)nc1C#N` showed a z-score of 0.498.

On to `COc1ccc(-c2nnc(SCC(=O)N3CCCc4ccccc43)o2)cc1OC`, for which the z-score was 0.39.

As for `Cc1cccc(N2C(=S)N=C(Nc3c(C)cccc3C)C23CCOC(C)(C)C3)c1` (stereo unspecified), the z-score was -0.179.

Take `CCOP(=O)(O)c1ccccc1OCCCCCOc1ccccc1P(=O)(O)OCC`: the z-score stood at -0.285.

The compound `COCC(=O)n1nc(NCc2ccc(OC)cc2)nc1NCc1ccc(OC)cc1` gave a z-score of -0.00999.

`CCN(CC)S(=O)(=O)c1ccc(C(=O)OCCNC(=O)c2cccnc2)cc1` gave a z-score of -0.485.

Take `C=CCNc1nc(N2CCCC2)nc2ccccc12`: the z-score is 2.37.

In turn, `CCN(CC)c1ccc(NC(=O)CSc2nc3ccccc3c(=O)[nH]2)cc1` yielded a z-score of -0.106.

Regarding `COc1ccc(N2CCN(CCNC(=O)Nc3ccc(Cl)cc3)CC2)cc1`, the z-score is 0.451.

Compound `COCC(C)n1c(SCC(=O)NNC(=O)c2ccccc2)nc2ccccc2c1=O` (stereo unspecified) gave a z-score of -0.346.

With `CNC(=O)CCCCCNS(=O)(=O)c1ccc(C)cc1`, the z-score is 0.0156.

For `O=C(NC(Nc1nc2ccccc2s1)(C(F)(F)F)C(F)(F)F)c1ccccc1`, the z-score is -0.124.

`CC1Cc2ccccc2N1C(=O)COC(=O)Cn1cnc2ccccc2c1=O` (stereo unspecified) registered a z-score of -0.55.

Take `COC(=O)C1=C(C)NC(=O)/C1=C\c1cccs1`: the z-score came out at -0.512.

Turning to `CC1(C)CC(=O)c2c(noc2-c2ccccc2)C1`, the z-score is 3.63 (active).

For `CC1CCc2c(sc(N)c2C(=O)OC(C)C)C1` (stereo unspecified), the z-score is 0.201.

As for `Cc1ccsc1/C=N/n1c(-c2ccccn2)n[nH]c1=S`, the z-score was -0.121.

`COc1ccccc1N1CCN(C(=O)c2cc(-c3ccco3)on2)CC1` had a z-score of -0.34.

`CCCN1CNC(=S)N(c2ccc(C(=O)OCC)cc2)C1` had a z-score of -2.04.

`CCNC(=O)COc1ccc(Br)cc1Cl` showed a z-score of 0.307.

In turn, `O=C(c1cccc(-n2cnnn2)c1)N1CC=C(c2ccccc2)CC1` gave a z-score of 0.39.

As for `CCCCNC(=O)C1CCCNC1=O` (stereo unspecified), the z-score came to 0.0768.

Compound `O=C(CC12CC3CC(CC(C3)C1)C2)NCC(=O)N1CCCC1` displayed a z-score of 0.463.

Take `COc1ccc(C2C(C(N)=O)=C(C)Nc3nc(-c4ccccc4OC)nn32)cc1OC` (stereo unspecified): the z-score was found to be 0.317.

Compound `CCCCn1c(=O)[nH]c(=O)c2c1ncn2Cc1ccco1` registered a z-score of -0.249.

`CC1CC1C(=O)OCC(=O)NC(=O)NCc1ccco1` (stereo unspecified) yielded a z-score of -0.131.

For the compound `CCOc1ccc(Nc2oc(-c3ccccc3Cl)nc2C#N)cc1`, the z-score amounted to -0.217.

Consider `O=C(NC(=S)Nc1ccccc1)c1ccc(-c2ccccc2)cc1`, for which the z-score is 0.0142.

Turning to `COc1cccc(C(=O)Nc2nc(-c3ccccc3)c(-c3ccccc3)o2)c1`, the z-score was 7.83 (active).

For the compound `CCc1nc(C)cn1S(=O)(=O)c1cc(Cl)c(OC)cc1Cl`, the z-score was 2.99.

`CNc1cccc2c1C(=O)c1ccccc1C2=O` displayed a z-score of -0.102.

On to `CCCOC(=O)NC(CC)COC(=O)Nc1cc(C)ccc1C` (stereo unspecified), for which the z-score is -0.0367.

Compound `Cc1cccc(C)c1NC(=O)CSc1nc(COc2ccccc2)nc2ccccc12` showed a z-score of 0.755.

`Clc1ccc2c(N3CCCC3)ccnc2c1` yielded a z-score of 2.36.

As for `O=C(NCc1cccnc1)/C(=N\O)c1ccccc1`, the z-score amounted to 2.02.

`Cc1ccc(OC(=O)CCc2c(C)nc3ncnn3c2C)cc1` showed a z-score of -0.382.

In the case of `COc1nc(N/N=C/c2cc3c(cc2Br)OCO3)nc(N2CCOCC2)n1`, the z-score was -0.297.

On to `CCN(CC)S(=O)(=O)c1ccc(N2CCOCC2)c(NS(=O)(=O)c2cc(C(C)(C)C)ccc2C)c1`, for which the z-score stood at -0.103.

With `CCC(=O)Nc1nnc(SCc2ccc(F)cc2)s1`, the z-score was determined as -0.00764.

Take `COC(=O)C1=C(C)N(Cc2ccc(OC)cc2)C(=O)C1`: the z-score is -0.151.

Turning to `O=C(COC(=O)c1cccc([N+](=O)[O-])c1)c1ccc(OCc2ccccc2)cc1`, the z-score was -0.231.

Compound `CCOC(=O)c1c(-c2ccccc2)[nH]c2ccc(O)cc12` showed a z-score of -0.821.

As for `Cc1ccc(CNC(=O)c2cc3c(C)nc4ccccc4c3o2)cc1`, the z-score was 0.19.

Regarding `Cc1ccc(C(=O)N/C(=C/c2cccc([N+](=O)[O-])c2)C(=O)NC(C)C)cc1`, the z-score was -0.0623.

The compound `Cc1ccc(-c2nnn(CC(=O)N(c3ccccc3)C(C(=O)NC(C)(C)C)c3cccs3)n2)o1` (stereo unspecified) registered a z-score of -0.243.

Compound `Cc1ccc(C(=O)Oc2coc(CSc3nnc(NC(=O)C4CC4)s3)cc2=O)cc1C` yielded a z-score of 0.84.

`Cn1nc(C(=O)NC2CCCCCC2)ccc1=O` displayed a z-score of 1.32.

On to `Cc1ccc(NC(=S)Nc2nc(CC(=O)Nc3ccccc3)cs2)cc1`, for which the z-score was 0.0541.

`CCOc1ccc(N2C(=O)CC(N3CCc4ccccc43)C2=O)cc1` (stereo unspecified) gave a z-score of 1.67.

In turn, `CCSc1nnc(NC(=O)CSc2nnc(-c3c[nH]c4ccccc34)n2CC)s1` returned a z-score of -1.46.

On to `COc1cc2c(cc1NC(=O)Nc1ccc(C)cc1)oc1ccccc12`, for which the z-score is -0.398.

As to `COc1ccccc1NC(=O)NCc1ccc2c(c1)OCO2`, the z-score was 0.532.

`Cc1cc(Cl)c(S(=O)(=O)Nc2ccc(Cl)cn2)cc1OCC(N)=O` returned a z-score of 0.203.

Take `O=C(O/N=C/c1ccc2c(c1)OCO2)c1ccccc1Cl`: the z-score was determined as 0.0816.

Consider `Nc1c(C(=O)N2CCCCC2)sc(=S)n1-c1ccccc1`, for which the z-score is -0.163.

In turn, `C=C(C)CNC(=S)N/N=C/C1=CCC2CC1C2(C)C` (stereo unspecified) showed a z-score of 0.611.

As for `O=C(/C=C/c1cccc([N+](=O)[O-])c1)NCCSc1ccccc1`, the z-score was -0.3.

In the case of `CCCn1nc2cc(C(=O)NCCc3ccc(C)cc3)ccc2c1OCC`, the z-score was 2.73.

In turn, `CCOC(=O)C1CCCN(C(=O)c2cc(=O)c3ccccc3o2)C1` (stereo unspecified) returned a z-score of 2.91.

In turn, `CCOC(=O)c1c(C)n(C)c2ccc(OCC(O)CN(CC)CC)cc12` (stereo unspecified) registered a z-score of 0.554.
